Molecular target: SLC27A5
Test: pooled miR-30 sensor sort-seq; sequence = guide strand
Conditions: shRNA
Also: reference of the scale not given here.

Sequence | sensor-assay potency score (higher = more potent)
TTGCAAGAAGTCCACCTGCGAC | -1.49
TAAACCACATCATCAGCTGTGG | -0.167
TTGTAGTAAACGTCGCCCGATT | -1.15
TACAGGATCACTGTCACGCCAT | -0.0663
TAGTCCATTGCCCATTGCCAGG | -1.83
TGTTGTAGTAAACGTCGCCCGA | -0.779
TATGTGTCCGGTCCTCTGGTTG | -1.24
TATTCTGCCACTGCTACAGGGC | -0.565
TTGACTAAGCCCATGTTGCCTT | -0.405
TAGTTGACTAAGCCCATGTTGC | -0.878
TTCATCAGTTTGAACGTGCTGG | 0.535
TTGTCCAGTACAAACAGAGGGT | -0.338

Molecular target: SLC28A2
Test: as above
Conditions: shRNA

Sequence | sensor-assay potency score (higher = more potent)
TTTGTTCTTGTATTGAGACAGT | -0.497
ATAGTGATTTGTAAAAACCAGG | -0.831
TTGGGAAGGAGACACAGTCAGC | -1.18
TTGGACAAGTCACTCTTCCGGT | -0.0512
